From PubChem BioAssay
HP1b chromo inh: HP1-beta chromodomain-methylated histone interaction inhibition. AlphaScreen HP1-beta / biotin-H3K9me3 peptide binding. hit rate 0.56% among 390,000. P83916. AID 540317. Potency, µM (top dose mostly 114 µM), hits mostly inhibitors; further: nearly all actives have a fitted effect of over 70% in size
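HP1-beta protein (50 nM final) preincubated 30 min at room temperature with biotinylated H3(1-18)K9me3 peptide (50 nM) in PBS pH 7.4, 0.01% Tween-20, then compound added for 30 min. AlphaScreen streptavidin donor/nickel chelate acceptor beads (10 ug/mL final), 30 min dark, luminescence read.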
G9a inh: inhibitors of human histone lysine methyltransferase G9a; Q96KQ7; G9a H3K9 monomethylation, AlphaScreen, 2 h; Potency, µM (doses to about 102 µM), usual class: inhibitors; hit rate 8.8% among 350,000; AID 504332; further: nearly all actives have a fitted effect of over 75% in size
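Using a bead-based AlphaScreen, monomethylated H3K9 product from 2 h room-temperature reactions (G9a 20 nM, peptide 500 nM, SAM 20 uM) was detected with 0.5 ug/mL rabbit anti-H3K9me1 antibody.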
Six1-Eya2 blk: inhibitors of human Six1/Eya2 interaction. AlphaScreen GST-Six1/His-Eya2 binding, biochemical; hits give low values. Q15475+O00167. activity change, % (concentration not given with the values). hit rate 0.56% among 360,000. AID 651725; in the data active means activity change below about -65%; inconclusive means mostly about -30% to -63%
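AlphaScreen with GST-Six1 and His-Eya2 (5X mix: 250 nM and 500 nM), glutathione donor and nickel acceptor beads; buffer 50 mM Tris pH 8.0, 300 mM NaCl, 1 mM TCEP; 1 h at 37 C in the dark.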
BAZ2B inh: inhibitors of human BAZ2B bromodomain | AID 504333 | Potency, µM (top dose mostly 114 µM), actives largely listed as inhibitors | AlphaScreen BAZ2B-H3K14Ac peptide displacement | Q9UIF8 | hit rate 4.4% among 360,000; further: nearly all actives have a fitted effect of over 60% in size
Target sequence (Q9UIF8 whole entry, looked up): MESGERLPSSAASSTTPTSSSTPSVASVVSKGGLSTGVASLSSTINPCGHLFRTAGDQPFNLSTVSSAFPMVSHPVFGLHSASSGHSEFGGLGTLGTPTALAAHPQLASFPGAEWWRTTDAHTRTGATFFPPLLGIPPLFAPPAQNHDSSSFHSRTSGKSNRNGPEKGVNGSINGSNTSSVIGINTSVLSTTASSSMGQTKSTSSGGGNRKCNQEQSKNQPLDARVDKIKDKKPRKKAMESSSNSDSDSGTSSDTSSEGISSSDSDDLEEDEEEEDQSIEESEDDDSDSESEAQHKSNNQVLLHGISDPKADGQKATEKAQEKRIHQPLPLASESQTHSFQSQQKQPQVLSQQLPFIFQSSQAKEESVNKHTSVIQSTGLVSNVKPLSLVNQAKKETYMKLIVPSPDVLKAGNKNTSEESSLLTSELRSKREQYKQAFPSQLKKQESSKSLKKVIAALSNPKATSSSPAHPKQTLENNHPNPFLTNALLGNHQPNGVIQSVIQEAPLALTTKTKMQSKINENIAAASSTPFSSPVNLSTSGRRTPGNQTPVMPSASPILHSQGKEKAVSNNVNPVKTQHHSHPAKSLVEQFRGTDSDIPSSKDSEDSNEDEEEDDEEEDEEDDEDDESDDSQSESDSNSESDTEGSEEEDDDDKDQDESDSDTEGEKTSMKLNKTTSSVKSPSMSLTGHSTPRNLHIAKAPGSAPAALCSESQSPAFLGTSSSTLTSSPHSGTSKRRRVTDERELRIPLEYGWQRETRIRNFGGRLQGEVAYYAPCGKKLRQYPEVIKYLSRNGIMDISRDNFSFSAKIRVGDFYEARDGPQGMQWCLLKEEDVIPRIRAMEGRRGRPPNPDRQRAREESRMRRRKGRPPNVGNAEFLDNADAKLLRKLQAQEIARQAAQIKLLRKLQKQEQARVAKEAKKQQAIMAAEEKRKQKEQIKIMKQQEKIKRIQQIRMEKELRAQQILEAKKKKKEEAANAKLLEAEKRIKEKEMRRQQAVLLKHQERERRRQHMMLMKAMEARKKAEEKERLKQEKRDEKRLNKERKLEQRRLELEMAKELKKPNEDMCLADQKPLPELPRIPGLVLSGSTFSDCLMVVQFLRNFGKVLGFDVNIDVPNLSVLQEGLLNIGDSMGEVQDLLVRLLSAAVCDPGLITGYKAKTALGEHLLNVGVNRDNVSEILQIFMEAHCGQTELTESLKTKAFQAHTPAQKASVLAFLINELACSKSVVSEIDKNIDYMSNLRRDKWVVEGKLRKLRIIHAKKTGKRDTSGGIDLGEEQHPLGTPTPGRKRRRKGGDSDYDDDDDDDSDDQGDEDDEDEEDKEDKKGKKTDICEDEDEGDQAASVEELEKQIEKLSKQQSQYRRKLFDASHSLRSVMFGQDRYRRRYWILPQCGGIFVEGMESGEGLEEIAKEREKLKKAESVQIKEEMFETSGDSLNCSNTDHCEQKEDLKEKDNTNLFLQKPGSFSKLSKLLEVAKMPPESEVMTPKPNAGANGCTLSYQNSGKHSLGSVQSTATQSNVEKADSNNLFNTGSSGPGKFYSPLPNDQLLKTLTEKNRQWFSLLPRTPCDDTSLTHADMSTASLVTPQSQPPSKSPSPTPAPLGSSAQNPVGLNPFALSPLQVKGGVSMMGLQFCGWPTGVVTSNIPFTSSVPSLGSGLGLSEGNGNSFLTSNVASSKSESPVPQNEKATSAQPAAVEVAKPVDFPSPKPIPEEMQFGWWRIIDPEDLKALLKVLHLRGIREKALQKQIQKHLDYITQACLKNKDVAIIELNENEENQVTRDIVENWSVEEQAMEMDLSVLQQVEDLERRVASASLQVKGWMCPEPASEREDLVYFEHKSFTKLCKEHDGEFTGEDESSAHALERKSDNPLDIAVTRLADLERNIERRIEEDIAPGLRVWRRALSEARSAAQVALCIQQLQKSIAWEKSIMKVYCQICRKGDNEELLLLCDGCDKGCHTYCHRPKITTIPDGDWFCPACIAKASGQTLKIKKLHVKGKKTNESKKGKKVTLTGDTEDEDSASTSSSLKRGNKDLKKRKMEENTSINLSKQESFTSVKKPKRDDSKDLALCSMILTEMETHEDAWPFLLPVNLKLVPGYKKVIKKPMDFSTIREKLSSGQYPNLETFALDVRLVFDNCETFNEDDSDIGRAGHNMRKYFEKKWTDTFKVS
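AlphaScreen displacement of biotin-H3(5-23)K14Ac peptide (50 nM final) from BAZ2B (50 nM final) in PBS pH 7.4, 0.01% Tween-20; complex preformed 30 min RT, then compounds (top 110 uM) 30 min RT, beads 20 min dark.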
JMJD2A Tudor: inhibitors of human JMJD2A Tudor domain; hit rate 4.4% among 390,000; O75164; AID 504339; AlphaScreen JMJD2A-Tudor / H3K4me3 peptide binding; Potency, µM (top dose mostly 114 µM), most hits filed as inhibitors; further: nearly all actives have a fitted effect of over 50% in size
CtBP-E1A blk: CtBP/E1A binding inhibition. activity change, % (test concentration not listed). AlphaScreen GST-E1A/His-CtBP binding, 1536-well; hits give low values. hit rate 0.49% among 340,000. AID 651724; in the data active means activity change below about -65%; inconclusive means mostly about -30% to -63%
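Homogeneous bead-based format: GST-tagged E1A captured on glutathione donor beads, His-tagged CtBP on nickel acceptor beads; compounds precede bead addition by 2 h at 37 °C.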
Of the large screens only hits and unclear results are named; the others gave an inactive call. Compounds with a hit are over-represented: about 10% of the library has one in this group of screens. Unless noted, the call rests on the fitted dose curve; in most records, active means well fitted inhibition curve with a large enough effect; inconclusive means small, poorly fitted or top-dose-only effect; inactive means no such curve, though single readings can be large or run the other way.

CCOC(=O)c1sc(NC(C)=O)nc1C	HP1b chromo inh inconclusive, G9a inh inconclusive
COc1ccc(S(=O)(=O)N(Cc2nc(-c3cccc(C)c3)no2)C2CCCCC2)cc1	none (no result: Six1-Eya2 blk, CtBP-E1A blk)
CCn1c(CSc2nc3ccccc3s2)nnc1SCC(=O)c1ccc(Cl)cc1	G9a inh inconclusive, JMJD2A Tudor inconclusive
CCCn1nnnc1NCc1ccccc1OCC	G9a inh 35µM
COc1ccc(C=C(C(C)=O)C(=O)c2ccccc2)cc1	none (no result: HP1b chromo inh, G9a inh, BAZ2B inh, JMJD2A Tudor)
COc1ccc(CNC(=O)C2CCCN2)cc1OC (centres undefined)	HP1b chromo inh 79µM, G9a inh 18µM, BAZ2B inh 45µM, JMJD2A Tudor 3.2µM
Cc1ccc2c(c1)c1c(c(=O)n(-c3cccc(Cl)c3)c(=O)n1CC(=O)NCC1CCCO1)n2C (centres undefined)	G9a inh inconclusive (no result: Six1-Eya2 blk, CtBP-E1A blk)
Cc1ccc(C(C2=C(O)CC(C)(C)CC2=O)C2C(=O)CC(C)(C)CC2=O)o1 (centres undefined)	G9a inh 25µM
Cc1nc2cc(NC(=O)C3COc4ccccc4O3)ccc2s1 (centres undefined)	G9a inh 50.1µM
COc1ccc(-c2ccc(CNc3ccc4[nH]c(=O)[nH]c4c3)o2)cc1Cl	none (no result: Six1-Eya2 blk, CtBP-E1A blk)
COc1ccccc1-n1cnnc1SCC(=O)Nc1nc(C)c(Cl)cc1Cl	none
Nc1nc(-c2ccccc2)c(-c2ccccc2)s1	G9a inh 40µM, JMJD2A Tudor inconclusive
C[N+](C)(C)c1ccc(/C=N/Nc2nc(Cl)c(C#N)c(Cl)c2Cl)cc1	G9a inh inconclusive, BAZ2B inh 50µM, JMJD2A Tudor 32µM
O=C(NC(=S)N1CCCCCC1)c1ccccc1Cl	none
Cc1nc2sc(C(c3cccs3)N3CCN(C(=O)c4ccco4)CC3)c(O)n2n1 (centres undefined)	G9a inh 40µM
O=[N+]([O-])c1nn(-c2ccc3c(c2)OCCO3)n(O)c1=NCc1ccc(F)cc1Cl	none
O=c1nc2ccccc2c(NS(=O)(=O)c2ccc(Cl)cc2)n1-c1ccccc1	JMJD2A Tudor 56µM
Cc1ccc(NC(=O)CSc2nc3ccc(Br)cc3[nH]2)c(C)c1	G9a inh 8.9µM (no result: Six1-Eya2 blk, CtBP-E1A blk)
Cc1c(OCc2nn[nH]n2)ccc2c3c(c(=O)oc12)CCC(C)C3 (centres undefined)	G9a inh 50µM
S=C1NCCNC(=S)NCCOCCOCCN1	JMJD2A Tudor 39.8µM
CCOC(=O)c1ccc(OC(=O)c2cn(-c3ccc(C)cc3)c(=O)c3ccccc23)cc1	none (no result: Six1-Eya2 blk, CtBP-E1A blk)
COc1ccc(Nc2ncnc3c2c(C)c(C)n3CCCN(C)C)cc1	JMJD2A Tudor inconclusive
CC(=O)Nc1ccc(NC(=O)C(C)Sc2nc3ccccc3c(=O)n2Cc2ccco2)cc1 (centres undefined)	G9a inh 56.2µM
OCCCCNCc1ccc(OCc2ccc(Cl)cc2)cc1	none
COC(=O)c1cc(NC(=O)c2cccc(C(F)(F)F)c2)c(=O)oc1C/C=N/OCc1cccc(Cl)c1Cl	G9a inh 40µM
CCN1C(=O)/C(=C/C=C2\N(CC)c3cc(S(=O)(=O)N(C)C)ccc3N2c2ccccc2)SC1=S	G9a inh inconclusive, BAZ2B inh 8.9µM
Cc1cc(C(=O)NCC(=O)O)c(C)o1	BAZ2B inh 50.1µM
CCOc1ccc2c(c1)NC(c1ccc(OCC)c(OCC)c1)=NC(c1ccc(F)cc1)=N2	HP1b chromo inh inconclusive, G9a inh 11.2µM, BAZ2B inh inconclusive, JMJD2A Tudor 25.1µM (no result: Six1-Eya2 blk, CtBP-E1A blk)
CC1(C)CC(=O)C(C(C2=C(O)CC(C)(C)CC2=O)c2cccnc2)C(=O)C1 (centres undefined)	G9a inh 50µM
CC(=O)Nc1ccc2c(c1)C(C)(C)C(C)N2C (centres undefined)	G9a inh 18µM, BAZ2B inh inconclusive
COc1cc(C(=O)N2CCN(C3CCCCC3)CC2)cc(OC)c1OC	HP1b chromo inh inconclusive, BAZ2B inh inconclusive, JMJD2A Tudor 56µM (no result: G9a inh, CtBP-E1A blk)
CC(=O)N1c2c(cc(Br)cc2S(=O)(=O)N2CCN(c3cccc(Cl)c3)CC2)CC1C (centres undefined)	none (no result: Six1-Eya2 blk, CtBP-E1A blk)
CCOC(=O)C1=C(N)Oc2cc(O)ccc2C1c1ccc([N+](=O)[O-])cc1 (centres undefined)	G9a inh 40µM, BAZ2B inh inconclusive, JMJD2A Tudor 50µM
Cc1ccc(Cn2c(CN3CCN(C(=O)c4ccco4)CC3)nc3c2c(=O)n(C)c(=O)n3C)cc1	G9a inh 50.1µM
O=C(OCCC12CC3CC(CC(C3)C1)C2)c1ccc(NCc2cc(O)ccc2O)cc1	HP1b chromo inh inconclusive, Six1-Eya2 blk inconclusive, JMJD2A Tudor 25.1µM (no result: G9a inh, BAZ2B inh)
CC(c1ccccc1)n1c(-c2ccccc2F)n[nH]c1=S (centres undefined)	JMJD2A Tudor 22µM (no result: G9a inh)
Cc1nn(C)c(C)c1S(=O)(=O)Nc1ccc2c(c1)OCO2	G9a inh 50µM, BAZ2B inh inconclusive
CCN(CC)c1ccc(NS(=O)(=O)c2cc3[nH]c(=O)c(=O)[nH]c3cc2C)c(C)c1	G9a inh 14µM, BAZ2B inh 50µM, JMJD2A Tudor 45µM (no result: Six1-Eya2 blk, CtBP-E1A blk)
O=c1[nH]c(Cc2cccs2)nc2scc(-c3ccc(Cl)cc3)c12	none (no result: G9a inh)
CCn1cc([N+](=O)[O-])c(C(=O)N2N=C(c3ccc(OC)cc3OC)CC2c2ccccc2O)n1 (centres undefined)	HP1b chromo inh inconclusive, G9a inh 45µM, JMJD2A Tudor inconclusive
Cc1cc(OC(C)C(=O)Nc2cccc(-c3nc4ccccc4o3)c2)cc(C)c1Cl (centres undefined)	none (no result: Six1-Eya2 blk, CtBP-E1A blk)
O=C(c1ccccc1Cc1ccccc1)N1CCN(S(=O)(=O)c2ccccc2[N+](=O)[O-])CC1	none
CC(=O)c1c(C)[nH]c(C(=O)Nc2cccc(C)c2C)c1C	none
c1ccc(Cc2nnc3sc(C4COc5ccccc5O4)nn23)cc1 (centres undefined)	G9a inh 10µM
O=C(NC[C@@H]1CCCO1)c1cccc2c1C(=O)c1ccc(Cl)cc1S2(=O)=O	none
COc1ccc(CN2CCNC(=O)C2CC(=O)O)cc1OC (centres undefined)	G9a inh inconclusive
O=C(Cc1ccccc1)NC(NNc1ccccc1)(C(F)(F)F)C(F)(F)F	HP1b chromo inh inconclusive, G9a inh 10µM, JMJD2A Tudor inconclusive
O=C1/C(=C\c2cccs2)Sc2ccc3ccccc3c21	HP1b chromo inh inconclusive, G9a inh 7.9µM, BAZ2B inh inconclusive, JMJD2A Tudor inconclusive
CC(C)CC(C(=O)O)N1C(=O)[C@@H]2[C@H](C1=O)[C@@H]1C[C@H]2C(Br)C1Br (some centres undefined)	none
O=C1Nc2ccccc2C1C(C[N+](=O)[O-])c1ccccn1 (centres undefined)	G9a inh 35.5µM, BAZ2B inh inconclusive (no result: CtBP-E1A blk)
Cc1nc2nc(-c3ccc(Cl)cc3)cn2nc1C	none
N#CC1(NC(=O)COc2cc(F)ccc2[N+](=O)[O-])CCCCC1	G9a inh inconclusive
CCc1ccc(-c2nc(CS(=O)CC(=O)NCCc3ccccc3)c(C)o2)cc1 (centres undefined)	G9a inh 79µM
